# Assay results: article PMC11006913
# Assays:
# Experiment in all cases: PBM; 200 nM protein, PBS
# Conditions in all cases: dsDNA, one strand shown
# [1] = biological target: SHOX (Homo sapiens, UniProt O15266 103-189)
# [2] = biological target: SHOX (Homo sapiens, UniProt O15266 103-189, R173C)
# [3] = biological target: PROP1 (Homo sapiens, UniProt O75360 56-141)
# [4] = biological target: PROP1 (Homo sapiens, UniProt O75360 56-141, R99H)
# [5] = biological target: PROP1 (Homo sapiens, UniProt O75360 56-141, F88S)
# [6] = biological target: CRX (Homo sapiens, UniProt O43186 26-111, R41L)
# [7] = biological target: VAX1 (Homo sapiens, UniProt Q5SQQ9 86-172)
# [8] = biological target: VAX1 (Homo sapiens, UniProt Q5SQQ9 86-172, T142I)
# [9] = biological target: VAX1 (Homo sapiens, UniProt Q5SQQ9 86-172, K157R)
# [10] = biological target: CRX (Homo sapiens, UniProt O43186 26-111)
# [11] = biological target: NKX3-2 (Homo sapiens, UniProt P78367 192-278, P234S)
# [12] = biological target: NKX3-2 (Homo sapiens, UniProt P78367 192-278)
# Chain of NKX3-2 (Homo sapiens, UniProt P78367 192-278) (P78367 192-278): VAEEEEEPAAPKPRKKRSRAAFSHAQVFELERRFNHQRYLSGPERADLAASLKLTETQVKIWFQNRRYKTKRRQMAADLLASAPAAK
# Chain of SHOX (Homo sapiens, UniProt O15266 103-189) (O15266 103-189): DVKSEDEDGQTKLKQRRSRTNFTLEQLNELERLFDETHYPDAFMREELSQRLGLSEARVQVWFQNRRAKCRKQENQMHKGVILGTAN
# Chain of SHOX (Homo sapiens, UniProt O15266 103-189, R173C) (O15266 103-189 R173C): as the sequence (O15266 103-189) above, with R71C counted along it
# Chain of VAX1 (Homo sapiens, UniProt Q5SQQ9 86-172) (Q5SQQ9 86-172): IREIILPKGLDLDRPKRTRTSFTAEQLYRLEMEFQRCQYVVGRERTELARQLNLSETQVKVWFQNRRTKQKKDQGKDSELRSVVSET
# Chain of VAX1 (Homo sapiens, UniProt Q5SQQ9 86-172, K157R) (Q5SQQ9 86-172 K157R): as the sequence (Q5SQQ9 86-172) above, with K72R counted along it
# Chain of PROP1 (Homo sapiens, UniProt O75360 56-141, F88S) (O75360 56-141 F88S): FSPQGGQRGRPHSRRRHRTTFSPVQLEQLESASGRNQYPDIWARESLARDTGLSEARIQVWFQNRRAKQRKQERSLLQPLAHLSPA
# Chain of VAX1 (Homo sapiens, UniProt Q5SQQ9 86-172, T142I) (Q5SQQ9 86-172 T142I): as the sequence (Q5SQQ9 86-172) above, with T57I counted along it
# Chain of PROP1 (Homo sapiens, UniProt O75360 56-141, R99H) (O75360 56-141 R99H): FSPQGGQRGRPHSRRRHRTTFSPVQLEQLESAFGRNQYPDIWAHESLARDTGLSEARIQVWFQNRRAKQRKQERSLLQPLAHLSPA
# Chain of PROP1 (Homo sapiens, UniProt O75360 56-141) (O75360 56-141): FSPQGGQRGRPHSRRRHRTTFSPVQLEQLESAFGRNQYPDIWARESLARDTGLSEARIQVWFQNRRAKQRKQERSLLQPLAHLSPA
# Chain of CRX (Homo sapiens, UniProt O43186 26-111) (O43186 26-111): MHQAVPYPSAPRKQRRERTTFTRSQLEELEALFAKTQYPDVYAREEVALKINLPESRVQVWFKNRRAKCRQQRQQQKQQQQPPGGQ
# Chain of CRX (Homo sapiens, UniProt O43186 26-111, R41L) (O43186 26-111 R41L): as the sequence (O43186 26-111) above, with R16L counted along it
# Chain of NKX3-2 (Homo sapiens, UniProt P78367 192-278, P234S) (P78367 192-278 P234S): as the sequence (P78367 192-278) above, with P43S counted along it
sequence,measurement,setting,value
CCGGCGTC,binding signal,[1],"7.01 upbm affinity estimate (log intensity, higher = more binding, comparable within an allelic series)"
same,binding signal,[2],"7.17 upbm affinity estimate (log intensity, higher = more binding, comparable within an allelic series)"
CCCAGCGA,binding signal,[1],"7.15 upbm affinity estimate (log intensity, higher = more binding, comparable within an allelic series)"
same,binding signal,[2],"7.2 upbm affinity estimate (log intensity, higher = more binding, comparable within an allelic series)"
GCCTATTA,binding signal,[1],"10.8 upbm affinity estimate (log intensity, higher = more binding, comparable within an allelic series)"
same,binding signal,[2],"8.45 upbm affinity estimate (log intensity, higher = more binding, comparable within an allelic series)"
CTCCTCCC,binding signal,[1],"7.03 upbm affinity estimate (log intensity, higher = more binding, comparable within an allelic series)"
same,binding signal,[2],"7.12 upbm affinity estimate (log intensity, higher = more binding, comparable within an allelic series)"
GCATTACC,binding signal,[1],"8.63 upbm affinity estimate (log intensity, higher = more binding, comparable within an allelic series)"
same,binding signal,[2],"7.62 upbm affinity estimate (log intensity, higher = more binding, comparable within an allelic series)"
CTTGGCCC,binding signal,[1],"7.14 upbm affinity estimate (log intensity, higher = more binding, comparable within an allelic series)"
same,binding signal,[2],"7.2 upbm affinity estimate (log intensity, higher = more binding, comparable within an allelic series)"
CCTTTCCC,binding signal,[1],"7.21 upbm affinity estimate (log intensity, higher = more binding, comparable within an allelic series)"
same,binding signal,[2],"7.11 upbm affinity estimate (log intensity, higher = more binding, comparable within an allelic series)"
same,binding signal,[3],"6.78 upbm affinity estimate (log intensity, higher = more binding, comparable within an allelic series)"
same,binding signal,[4],"6.87 upbm affinity estimate (log intensity, higher = more binding, comparable within an allelic series)"
same,binding signal,[5],"6.77 upbm affinity estimate (log intensity, higher = more binding, comparable within an allelic series)"
GCTAATAC,binding signal,[1],"9.1 upbm affinity estimate (log intensity, higher = more binding, comparable within an allelic series)"
same,binding signal,[6],"10.9 upbm affinity estimate (log intensity, higher = more binding, comparable within an allelic series)"
CTGAGGCA,binding signal,[1],"7.29 upbm affinity estimate (log intensity, higher = more binding, comparable within an allelic series)"
same,binding signal,[2],"7.31 upbm affinity estimate (log intensity, higher = more binding, comparable within an allelic series)"
CACCGGGG,binding signal,[1],"7.32 upbm affinity estimate (log intensity, higher = more binding, comparable within an allelic series)"
same,binding signal,[2],"7.13 upbm affinity estimate (log intensity, higher = more binding, comparable within an allelic series)"
same,binding signal,[3],"6.79 upbm affinity estimate (log intensity, higher = more binding, comparable within an allelic series)"
same,binding signal,[4],"6.87 upbm affinity estimate (log intensity, higher = more binding, comparable within an allelic series)"
same,binding signal,[5],"6.47 upbm affinity estimate (log intensity, higher = more binding, comparable within an allelic series)"
CTCCGAAC,binding signal,[1],"7.18 upbm affinity estimate (log intensity, higher = more binding, comparable within an allelic series)"
same,binding signal,[2],"7.23 upbm affinity estimate (log intensity, higher = more binding, comparable within an allelic series)"
CGGCCTGA,binding signal,[1],"7.33 upbm affinity estimate (log intensity, higher = more binding, comparable within an allelic series)"
same,binding signal,[2],"7.17 upbm affinity estimate (log intensity, higher = more binding, comparable within an allelic series)"
CCGAGGGA,binding signal,[1],"7.05 upbm affinity estimate (log intensity, higher = more binding, comparable within an allelic series)"
same,binding signal,[2],"7.2 upbm affinity estimate (log intensity, higher = more binding, comparable within an allelic series)"
same,binding signal,[7],"7.35 upbm affinity estimate (log intensity, higher = more binding, comparable within an allelic series)"
same,binding signal,[8],"7.23 upbm affinity estimate (log intensity, higher = more binding, comparable within an allelic series)"
same,binding signal,[9],"7.35 upbm affinity estimate (log intensity, higher = more binding, comparable within an allelic series)"
CCCGGGGC,binding signal,[1],"7.23 upbm affinity estimate (log intensity, higher = more binding, comparable within an allelic series)"
same,binding signal,[2],"7.07 upbm affinity estimate (log intensity, higher = more binding, comparable within an allelic series)"
CCGCGCCA,binding signal,[1],"7.12 upbm affinity estimate (log intensity, higher = more binding, comparable within an allelic series)"
same,binding signal,[2],"7.11 upbm affinity estimate (log intensity, higher = more binding, comparable within an allelic series)"
CCGGATGC,binding signal,[1],"6.64 upbm affinity estimate (log intensity, higher = more binding, comparable within an allelic series)"
same,binding signal,[2],"7.08 upbm affinity estimate (log intensity, higher = more binding, comparable within an allelic series)"
same,binding signal,[7],"6.72 upbm affinity estimate (log intensity, higher = more binding, comparable within an allelic series)"
same,binding signal,[8],"6.89 upbm affinity estimate (log intensity, higher = more binding, comparable within an allelic series)"
same,binding signal,[9],"6.77 upbm affinity estimate (log intensity, higher = more binding, comparable within an allelic series)"
CCTCGGAG,binding signal,[1],"7.14 upbm affinity estimate (log intensity, higher = more binding, comparable within an allelic series)"
same,binding signal,[2],"7.17 upbm affinity estimate (log intensity, higher = more binding, comparable within an allelic series)"
CCAGAGGC,binding signal,[1],"7.17 upbm affinity estimate (log intensity, higher = more binding, comparable within an allelic series)"
same,binding signal,[2],"7.18 upbm affinity estimate (log intensity, higher = more binding, comparable within an allelic series)"
CGGATGAG,binding signal,[10],"9.93 upbm affinity estimate (log intensity, higher = more binding, comparable within an allelic series)"
CCCACTCG,binding signal,[1],"7.04 upbm affinity estimate (log intensity, higher = more binding, comparable within an allelic series)"
same,binding signal,[2],"7.12 upbm affinity estimate (log intensity, higher = more binding, comparable within an allelic series)"
CCCCGAAC,binding signal,[1],"7.23 upbm affinity estimate (log intensity, higher = more binding, comparable within an allelic series)"
same,binding signal,[2],"7.26 upbm affinity estimate (log intensity, higher = more binding, comparable within an allelic series)"
CCACCTCG,binding signal,[1],"7.13 upbm affinity estimate (log intensity, higher = more binding, comparable within an allelic series)"
same,binding signal,[2],"7.18 upbm affinity estimate (log intensity, higher = more binding, comparable within an allelic series)"
AGGGTCGG,binding signal,[1],"7.15 upbm affinity estimate (log intensity, higher = more binding, comparable within an allelic series)"
same,binding signal,[2],"7.14 upbm affinity estimate (log intensity, higher = more binding, comparable within an allelic series)"
CAATCTTC,binding signal,[1],"7.99 upbm affinity estimate (log intensity, higher = more binding, comparable within an allelic series)"
same,binding signal,[2],"7.51 upbm affinity estimate (log intensity, higher = more binding, comparable within an allelic series)"
CAACCAGC,binding signal,[1],"7.2 upbm affinity estimate (log intensity, higher = more binding, comparable within an allelic series)"
same,binding signal,[2],"7.18 upbm affinity estimate (log intensity, higher = more binding, comparable within an allelic series)"
CCGAAGCG,binding signal,[1],"7.16 upbm affinity estimate (log intensity, higher = more binding, comparable within an allelic series)"
same,binding signal,[2],"7.24 upbm affinity estimate (log intensity, higher = more binding, comparable within an allelic series)"
ACCCGCCC,binding signal,[1],"7.27 upbm affinity estimate (log intensity, higher = more binding, comparable within an allelic series)"
same,binding signal,[2],"7.22 upbm affinity estimate (log intensity, higher = more binding, comparable within an allelic series)"
CGAGCGCA,binding signal,[1],"7.22 upbm affinity estimate (log intensity, higher = more binding, comparable within an allelic series)"
same,binding signal,[2],"7.31 upbm affinity estimate (log intensity, higher = more binding, comparable within an allelic series)"
CGGGCGTC,binding signal,[1],"7.36 upbm affinity estimate (log intensity, higher = more binding, comparable within an allelic series)"
same,binding signal,[2],"7.21 upbm affinity estimate (log intensity, higher = more binding, comparable within an allelic series)"
same,binding signal,[11],"10.6 upbm affinity estimate (log intensity, higher = more binding, comparable within an allelic series)"
same,binding signal,[12],"10.5 upbm affinity estimate (log intensity, higher = more binding, comparable within an allelic series)"
GGCCAGAC,binding signal,[1],"7.3 upbm affinity estimate (log intensity, higher = more binding, comparable within an allelic series)"
same,binding signal,[2],"7.26 upbm affinity estimate (log intensity, higher = more binding, comparable within an allelic series)"
